DT40 TDP1 CPT: qHTS for Inhibitors of human tyrosyl-DNA phosphodiesterase 1 (TDP1): qHTS in cells in presence of CPT; chicken DT40 Tdp1-/-;hTDP1 cells + 20 nM CPT, ATP luminescence, 48 h; Potency, µM (doses to about 46.2 µM), for the others: top-dose activity change, negative = growth inhibition, actives largely listed as inhibitors; 420,000 tested, 12% active; also: potency is read from the fitted curve at half-maximal effect; nearly all actives have a fitted effect of over 55% in size
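Chicken DT40 Tdp1-/- cells stably complemented with human TDP1 were seeded at 400 cells/well in medium containing 20 nM camptothecin, exposed to pin-transferred compounds, and grown at 37 °C for at least 48 hr. Viability was read as ATP luminescence.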
HT1080NT lethal: qHTS for induction of synthetic lethality in tumor cells producing 2HG: qHTS for the HT-1080-NT fibrosarcoma cell line; 360,000 tested, 1.6% active; HT-1080-NT fibrosarcoma viability, CellTiter-Glo ATP luminescence, 48 h; Potency, µM (series often up to 46.1 µM), for the others: at the highest dose activity, negative = less viability, most hits filed as cytotoxic; AID 686970, 2013;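 also: NT is the 2HG producing partner of a matched IDH1 knockdown line; potency is read from the fitted curve at half-maximal effect; 0% = DMSO-treated cells and -100% = media-only wells without cells; nearly all actives have a fitted effect of over 55% in size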
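Fibrosarcoma NT cells, 750 per well in 5% FBS RPMI, were exposed to compound for 48 hours. Viability: CellTiter-Glo luminescence.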
HT1080 IDH1KD tx: qHTS for induction of synthetic lethality in tumor cells producing 2HG: qHTS for the HT-1080-IDH1KD cell line; HT-1080 IDH1 knockdown viability, ATP luminescence, 48 h; Potency, µM (series often up to 46.1 µM), for the others: at the highest dose activity, negative = toxicity, hits mostly cytotoxic; 360,000 tested, 2% active; AID 686971, 2013;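 also: potency is read from the fitted curve at half-maximal effect; 0% = DMSO wells and -100% = cell-free medium wells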
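HT-1080-IDH1KD cells (IDH1 knocked down), 750/well in RPMI with 5% FBS, treated with compound 48 h at 37 degrees C. Viability by CellTiter-Glo luminescence, normalised to DMSO and no-cell wells; concentration-response curves classed.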
TDP1 cell noCPT: qHTS for Inhibitors of human tyrosyl-DNA phosphodiesterase 1 (TDP1): qHTS in cells in absence of CPT; DT40 Tdp1-/- hTDP1 cells, no CPT, ATP luminescence, 48 h; Potency, µM (top dose mostly 46.2 µM), for inactives: at the highest dose activity change, negative = growth inhibition, most hits filed as inhibitors; 420,000 tested, 15% active; also: potency is read from the fitted curve at half-maximal effect; nearly all actives have a fitted effect of over 55% in size
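Cells were dispensed at 400 per well, compounds added by pin tool, plates incubated ≥48 hr at 37 °C, then CellTiter-Glo added for 30 min at room temperature before luminescence reading. Line: DT40 Tdp1-/- complemented with hTDP1; camptothecin omitted.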
IL1B secr inh: qHTS for Inhibitors of Inflammasome Signaling: IL-1-beta AlphaLISA Primary Screen | activity change, % at 57.5 µM | 360,000 tested, 4.7% active | THP-1 LPS/ATP IL-1B secretion, AlphaLISA, 16 h; hits give low values | AID 743279, 2014; in the data active = activity change below about -50%; inconclusive = mostly about -30% to -49%
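THP-1 cells pretreated 1 hr with compounds (up to 57.5 uM final), then stimulated with LPS (250 ng/mL final) plus ATP (1.25 mM final); secreted IL-1B measured by AlphaLISA after 16 hr, decreased signal indicating inhibition.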
* hit, by the source's call; ? = inconclusive; / = no result shown. Sampled rows, rich in hits. Any-hit rate of the full collection: about 19%. Unless noted, calls follow the shape of the dose curve; as a rule, active = well fitted curve in the direction sought with a large enough effect; inconclusive = small, poorly fitted or top-dose-only effect, or another doubt; inactive = no such curve, though single readings can be large; an effect the other way counts as inactive or inconclusive. Unless noted, % is scaled to controls: 0 for no effect and ±100 for the full control effect.

SMILES	DT40 TDP1 CPT	HT1080NT lethal	HT1080 IDH1KD tx	TDP1 cell noCPT	IL1B secr inh
Cn1c(CO)cnc1S(=O)(=O)Cc1c(Cl)cccc1Cl	?	3%	4%	18%	4
Nc1cc(Cc2ccccc2)ccc1O	23µM*	0%	-4%	?	-25
C/C(=N\NC(=O)c1ccc(Cl)cc1)c1cccc(NC(=O)c2cccnc2)c1	?	-18%	-1%	?	-66*
CN(CC(=O)Nc1ccccc1N1CCCC1)S(=O)(=O)c1ccc(F)cc1	?	1%	-1%	?	22
C/C(=N/Nc1ccc(C(=O)O)cc1)c1ccc(O)c(O)c1O	15µM*	10%	10%	15µM*	5
COc1nc(=O)n(C2OC(CO)C(O)C2O)cc1C (centres undefined)	-3%	3%	24%	3%	4
CCN(CC)S(=O)(=O)c1ccc(C)c(NC(=O)CNc2cccc(S(=O)(=O)N3CCCC3)c2)c1	18µM*	-6%	-14%	13µM*	3
CC(=O)c1sc(NC(=O)CN2C(=O)C3CCCCC3C2=O)nc1-c1ccccc1 (centres undefined)	2%	14%	?	2%	26
CCSc1nc(-c2ccccc2)nc2c1CCCC2	?	-9%	9%	?	13
O=C(/C=C/c1ccc2c(c1)OCO2)NCCSCc1c(Cl)cccc1Cl	-22%	-11%	?	1%	0
COc1cccc(C(=O)Nc2cc(-c3cn4cccnc4n3)ccc2C)c1OC	?	/	/	16µM*	/
Cc1cc(C(=O)COC(=O)c2ccc([N+](=O)[O-])o2)c(C)n1CC1CCCO1 (centres undefined)	23µM*	0%	-11%	?	-14
Cc1ccc(C)c(Nc2nc(N)c3ccccc3n2)c1	?	-10%	-21%	18µM*	/
Cc1ccc2ncc(C(=O)Nc3ccc(F)cc3F)c(=O)n2c1	-5%	/	/	-6%	/
CC(Oc1ccccc1)C(=O)Nc1nnc(C2CCCCC2)s1 (centres undefined)	?	7%	6%	?	0
CCC(=O)Nc1sc2c(c1C(=O)Nc1ccc(OC)cc1)CCC(C(C)(C)C)C2 (centres undefined)	2%	/	/	-1%	/
COc1ccc(N(C(=O)Cn2nnc3ccccc32)C2(C(=O)NC3CCCC3)CCCCC2)cc1	?	8%	-21%	?	-58*
COc1ccccc1NS(=O)(=O)c1cccc(C(=O)N2CCCCCC2)c1	?	-2%	-1%	?	4
COc1cccc(CC2(CO)CCN(CC3=CC[C@H]4C[C@@H]3C4(C)C)CC2)c1	?	-25%	-13%	?	-55*
CC(=O)Nc1cccc2cc(S(=O)(=O)O)ccc12	4%	18%	18%	10%	29
CCc1ccc(S(=O)(=O)c2cn(C)c3cc(N4CCCCC4C)c(F)cc3c2=O)cc1 (centres undefined)	?	/	/	15µM*	/
O=C(CSc1ncnc2ccccc12)N1CCCC1	1%	-3%	-5%	-5%	-26
O=S(=O)(c1ccc(S(=O)(=O)N2CCN(C/C=C/c3ccccc3)CC2)cc1)N1CCCC1	?	?	?	12µM*	13
Cc1c(NC(=O)c2ccc(Cl)c([N+](=O)[O-])c2)cccc1-n1cnnn1	?	6%	-16%	?	-99*
O=C(NCCN1CCOCC1)C1CC(=O)N(c2cccc(C(F)(F)F)c2)C1 (centres undefined)	7%	4%	2%	2%	6
COc1ccccc1CN1CCCCCC1	?	-8%	-10%	18µM*	-10

From PubChem BioAssay
